Read-out in assay [1]: Monocyte Chemoattractant Protein-1 (MCP1), CCL2 (gene 6347)
The assay can be described thus: BSK_IMphg_MCP1: BioMAP Diversity Plus: IMphg Assay for Monocyte Chemoattractant Protein-1 (MCP1) Biomarker Activity (AID 2284253). As to conditions: primary human endothelial cells with macrophages. In a few lines: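 ELISA readout of MCP-1 at 24 hours in IMphg co-cultures of venular endothelial cells and macrophages, normalised to DMSO; parallel cultures stained with sulforhodamine B for overt cytotoxicity.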

Read-out in assay [2]: Macrophage Inflammatory Protein-1 Alpha (MIP1a), CCL3 (gene 6348)
As to the kind of experiment: BSK_IMphg_MIP1a: BioMAP Diversity Plus: IMphg Assay for Macrophage Inflammatory Protein-1 Alpha (MIP1a) Biomarker Activity (AID 2284255). The conditions noted are these: primary human endothelial cells with macrophages. In a few lines: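 MIP-1a protein levels were quantified by ELISA after 24 h treatment of human endothelial cell–macrophage co-cultures, compared with DMSO. Parallel cultures were fixed with TCA and stained with 0.1% SRB to gauge overt cytotoxicity.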

Read-out in assay [3]: Plasminogen activator inhibitor-1 (PAI1), SERPINE1 (gene 5054)
The assay can be described thus: BSK_MyoF_PAI1: BioMAP Diversity Plus: MyoF Assay for Plasminogen activator inhibitor-1 (PAI1) Biomarker Activity (AID 2284256).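 On outcome: PAI-1 protein level measured by ELISA in fibroblast cultures; PAI-1 read 24 h after compound addition.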 The conditions noted are these: primary human lung fibroblasts. In a few lines: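 In this multiplexed primary-cell system, fibroblasts from human lung received compound for 24 h before ELISA detection of PAI-1; overt toxicity was checked by SRB (0.1%, TCA-fixed, 560 nm) in parallel wells.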

Read-out in a further assay: CD69, CD69 (gene 969)
The assay can be described thus: BSK_IMphg_CD69: BioMAP Diversity Plus: IMphg Assay for CD69 Biomarker Activity (AID 2284257). As to conditions: primary human endothelial cells with macrophages. In a few lines: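 Readout is ELISA for CD69 in primary human venular endothelial cell/macrophage co-culture, taken at 24 h post-dosing. SRB staining of parallel cultures gauged overt cytotoxicity; signal increase versus DMSO defined activity.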

Read-out in assay [4]: Eotaxin 3, CCL26 (gene 10344)
The assay can be described thus: BSK_BF4T_Eotaxin3: BioMAP Diversity Plus: BF4T Assay for Eotaxin 3 Biomarker Activity (AID 2284258). As to conditions: primary human bronchial epithelial cells with fibroblasts. In a few lines: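 ELISA measurement of Eotaxin-3 after 24 h chemical exposure in a bronchial epithelial/dermal fibroblast co-culture, with DMSO as baseline. Parallel SRB staining (0.1% SRB after 10% TCA fixation, 560 nm) flagged overt cytotoxicity.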

Read-out in assay [5]: Intercellular Adhesion Molecule 1 (ICAM1), ICAM1 (gene 3383)
As to the kind of experiment: BSK_BF4T_ICAM1: BioMAP Diversity Plus: BF4T Assay for Intercellular Adhesion Molecule 1 (ICAM1) Biomarker Activity (AID 2284260). As to conditions: primary human bronchial epithelial cells with fibroblasts. In outline:
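ICAM-1 levels measured by ELISA after 24 h chemical treatment of bronchial epithelial cell/dermal fibroblast co-cultures, read against DMSO baseline. Overt cytotoxicity checked in parallel cultures by sulforhodamine B staining.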

Read-out in assay [6]: Interleukin-8 (IL8), CXCL8 (gene 3576)
As to the kind of experiment: BSK_MyoF_IL8: BioMAP Diversity Plus: MyoF Assay for Interleukin-8 (IL8) Biomarker Activity (AID 2284261). As to conditions: primary human lung fibroblasts. In a few lines: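 DMSO-normalised, upward-fitted IL-8 ELISA signal; human lung fibroblasts, 24 h chemical treatment.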

Read-out in assay [7]: Monocyte Chemoattractant Protein-1 (MCP1), CCL2 (gene 6347)
As to the kind of experiment: BSK_BF4T_MCP1: BioMAP Diversity Plus: BF4T Assay for Monocyte Chemoattractant Protein-1 (MCP1) Biomarker Activity (AID 2284259). The conditions noted are these: primary human bronchial epithelial cells with fibroblasts. In outline:
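MCP-1 ELISA readout taken 24 h after dosing in the BF4T system (bronchial epithelial cells plus dermal fibroblasts). Parallel SRB total-protein staining flagged cytotoxicity; DMSO served as baseline, positive fitting direction.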

Read-out in assay [8]: Interleukin-8 (IL8), CXCL8 (gene 3576)
The assay can be described thus: BSK_KF3CT_IL8: BioMAP Diversity Plus: KF3CT Assay for Interleukin-8 (IL8) Biomarker Activity (AID 2284254). As to conditions: primary human keratinocytes with fibroblasts. In outline: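 Using parallel SRB-stained cultures to flag overt toxicity, the study quantified IL-8 by ELISA in human keratinocyte–foreskin fibroblast co-cultures 24 h after dosing, with DMSO as negative control and baseline.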

Read-out in another assay: CD90, THY1 (gene 7070)
The assay can be described thus: BSK_BF4T_CD90: BioMAP Diversity Plus: BF4T Assay for CD90 Biomarker Activity (AID 2284262). As to conditions: primary human bronchial epithelial cells with fibroblasts. In a few lines:
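CD90 levels by ELISA after 24 h treatment of human bronchial epithelial cell/dermal fibroblast cultures, analysed versus DMSO. Overt cytotoxicity checked in parallel cultures by sulforhodamine B staining.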

The structures appear in SMILES notation. Several values for one entry are separate records, joined by “and”; a condition that tells them apart may be missing. Identical values can stand only once. Some compounds were tested as several samples or in several runs, with calls that do not always agree. Activity calls are given as the source filed them. How the source made its calls: active means hit-call score of the fitted dose curve at least 0.9, where 1 is the maximum; inactive means score below 0.9.

`FC(F)(F)C(F)(F)C(F)(F)C(F)(F)C(F)(F)C(F)(F)C(F)(F)Br`: the outcome in [1] was “inactive”; in assay [2], “inactive”; in [3] it was “inactive”; in the assay with CD69, CD69 (gene 969) it was “inactive”; in assay [4], “inactive”; in [5], “inactive”. Besides, the result in assay [6] was inactive.

As a reminder, the AC50 is the concentration at which the activity in the assay is half-maximal. Consider `FC(F)(F)C(F)(F)C(F)(F)C(F)(F)C(F)(F)CCI`, for which the outcome was “inactive” in [1]; “inactive” in [2]; “inactive” in [3]; “inactive” in the assay with CD69, CD69 (gene 969); “inactive” in assay [4]; “inactive” in [7]. In addition, the result in assay [5] and in assay [6] was inactive. For the same compound, in [4], the half-maximal activity concentration (AC50) was 38.6 µM (active).

`O=C(O)C(F)(F)C(F)(F)C(F)(F)F`: the outcome in assay [1] is “inactive”; in assay [8], “inactive”; in [2] it was “inactive”; in assay [3], “inactive”; with CD69, CD69 (gene 969), “inactive”; in assay [4], “inactive”. Also, the result in assay [7], in assay [5] and in assay [6] was inactive.

On to `FC(F)(F)C(F)(F)C(F)(F)C(F)(F)C(F)(F)C(F)(F)C(F)(F)C(F)(F)F`, for which the outcome was “inactive” in assay [1]; “inactive” in assay [2]; “inactive” in assay [3]; “inactive” in the assay with CD69, CD69 (gene 969); “inactive” in [4]; “inactive” in [7]. For the same compound, the result in assay [5] and in [6] was inactive.

Take `O=C(O)C(F)(F)C(F)(F)C(F)(F)C(F)(F)C(F)(F)C(F)(F)C(F)(F)C(F)(F)Cl`: the AC50 in assay [1] was 48.6 µM (active); in assay [2], 37.3 µM (active); in [3], 48.2 µM (active) and 48.5 µM (active); in the assay with CD69, CD69 (gene 969) it was 41.5 µM (active) and 30 µM (active); in assay [4], 8.26 µM (active) and 1.05 µM (active); in assay [5], 41.4 µM (active) and 40 µM (active). The outcome in assay [2] and in assay [6] was inactive.

`O=C(O)C(F)(F)C(F)(F)C(F)(F)C(F)(F)C(F)(F)C(F)(F)C(F)(F)C(F)(F)C(F)(F)C(F)(F)C(F)(F)C(F)(F)C(F)(F)F`: the outcome in [1] was “inactive”; in assay [8], “inactive”; in [2] it was “inactive”; in [3] it was “inactive”; in the assay with CD69, CD69 (gene 969), “inactive”; in assay [4], “inactive”. Further, the outcome in [7], in assay [5] and in assay [6] was inactive.

Regarding `FC(F)(Br)C(F)(F)C(F)(F)C(F)(F)C(F)(F)C(F)(F)Br`, the outcome is “inactive” in [1]; “inactive” in assay [8]; “inactive” in assay [2]; “inactive” in [3]; “inactive” in the assay with CD69, CD69 (gene 969); “inactive” in assay [4]. The result in assay [5] and in [6] was inactive. Besides, in [8], the half-maximal activity concentration (AC50) was 30 µM (active).

Take `O=C(Cl)C(F)(F)C(F)(F)C(F)(F)C(F)(F)C(F)(F)C(F)(F)C(F)(F)C(F)(F)F`: the half-maximal activity concentration (AC50) is 51.4 µM (active) in assay [1]; 23 µM (active) in [2]; 30 µM (active) in [3]; 55.1 µM (active) and 33.8 µM (active) and 45.9 µM (active) in the assay with CD69, CD69 (gene 969); 41.7 µM (active) and 39.5 µM (active) and 45.8 µM (active) in [4]. The outcome in assay [1], in [2], in assay [3], in [5] and in [6] was inactive.

Regarding `FC(F)(F)C(F)(F)C(F)(F)N(C(F)(F)C(F)(F)C(F)(F)F)C(F)(F)C(F)(F)C(F)(F)F`, the outcome was “inactive” in [1]; “inactive” in assay [8]; “inactive” in [2]; “inactive” in assay [3]; “inactive” with CD69, CD69 (gene 969); “inactive” in assay [4]. The outcome in assay [5] was “inactive”; in assay [6], “inactive”; with CD90, THY1 (gene 7070), “inactive”. The concentration at half-maximal activity (AC50) with CD69, CD69 (gene 969) is 1.09 µM (active).

With `FC(F)(F)C(F)(F)C(F)(F)C(F)(F)C(F)(F)C(F)(F)C(F)(F)I`, the outcome in assay [1] was “inactive”; in [2] it was “inactive”; in [3] it was “inactive”; in the assay with CD69, CD69 (gene 969), “inactive”; in [4], “inactive”; in assay [7] it was “inactive”. Besides, the outcome in [5] and in assay [6] was inactive.

Consider `O=C(CC(=O)C(F)(F)C(F)(F)F)C(F)(F)F`, for which the outcome in [1] is “inactive”; in assay [2], “inactive”; in [3], “inactive”; with CD69, CD69 (gene 969), “inactive”; in assay [4], “inactive”; in [5], “inactive”. Further, the result in [6] was inactive.

Turning to `O=C(O)C=C(C(F)(F)F)C(F)(F)F`, the values for the AC50 in assay [1] and in [4] were 42.6 µM (active) and 10.8 µM (active), respectively. Moreover, the outcome was “inactive” in assay [1]; “inactive” in assay [2]; “inactive” in assay [3]; “inactive” with CD69, CD69 (gene 969); “inactive” in [4]; “inactive” in [5]. The outcome in assay [6] was “inactive”; with CD90, THY1 (gene 7070), “inactive”.

Take `C=C(C)C(=O)OCC(F)(F)C(F)(F)C(F)(F)C(F)(F)C(F)(F)C(F)(F)C(F)(F)F`: the outcome in assay [1] is “inactive”; in assay [8] it was “inactive”; in assay [2], “inactive”; in assay [3] it was “inactive”; with CD69, CD69 (gene 969), “inactive”; in assay [4], “inactive”. The result in assay [5] and in [6] was inactive.

On to `O=C(O)C(F)(F)C(F)(F)C(F)(F)C(F)(F)C(F)(F)C(F)(F)C(F)(F)C(F)(F)C(F)(F)C(F)(F)C(F)(F)C(F)(F)F`, for which the outcome in [1] is “inactive”; in [8] it was “inactive”; in [2] it was “inactive”; in assay [3], “inactive”; in the assay with CD69, CD69 (gene 969), “inactive”; in assay [4] it was “inactive”. The outcome in assay [7], in assay [5] and in assay [6] was inactive.

These data come from PubChem BioAssay (EPA / NIEHS).
